The structures appear in SMILES notation.

The first assay has as its target Serine/threonine-protein kinase mTOR (Homo sapiens) (UniProt P42345). The conditions noted are these: at 10 µM.
Turning to `Cc1ccc(NC2=CC(=O)c3sc(C)nc3C2=O)cc1`, the residual activity was 99%. Same read-out and setting: with `O=C1Nc2ccccc2/C1=C1/Nc2ccccc2/C1=N\OCCC(O)CO` (stereo not drawn) the figure was 96%. The same measure, in the same setting: the result for `CC(C)n1cnc2/c(=N/c3cccc(Cl)c3)nc(NCCO)[nH]c21` reads 96%; that for `N#C/C(=C(\N)Sc1ccc(N)cc1)c1ccccc1C(F)(F)F`, 63%; that for `CC#CC(=O)Nc1cc2c(Nc3ccc(F)c(Cl)c3)ncnc2cn1`, 100%. On the same count and under the same terms, with `Cn1nc2c3c(cccc31)C(=O)c1ccccc1-2` the figure was 84%; with `CO[C@H]1C[C@@H]2CC[C@@H](C)[C@@](O)(O2)C(=O)C(=O)N2CCCC[C@H]2C(=O)O[C@H]([C@H](C)C[C@@H]2CC[C@@H](O)[C@H](OC)C2)CC(=O)[C@H](C)/C=C(\C)[C@@H](O)[C@@H](OC)C(=O)[C@H](C)C[C@H](C)/C=C/C=C/C=C/1C`, 51%; with `c1ccc2c(-c3ccncc3)c[nH]c2c1`, 107%.

With `O=C1Nc2ccc(Br)cc2/C1=C\c1cc2c([nH]1)CCCC2`, the residual activity stood at 104%.

In the case of `Cc1nc(-c2ccccc2)c(-c2ccncc2)o1`, the residual activity came out at 103%. On the same count and under the same terms, with `c1ccc(-c2n[nH]c3c2oc2ccccc23)cc1` the figure was 85%; with `O=C1NC(=O)c2c1c1c3ccccc3[nH]c1c1[nH]c3cc(Br)ccc3c21`, 106%. As to `Nc1n[nH]c2nnc(-c3c(-c4ccccc4)nn4ccccc34)cc12`, the residual activity came to 97%.

Regarding `Cc1nc2cc3nc(-c4cccs4)cnc3cc2n1C`, the residual activity came out at 107%. Still for that read-out and setting: the result for `COc1cccc(-c2cc(=O)c3ccccc3o2)c1N` reads 93%; that for `Oc1ccc(-c2nc(-c3ccc(F)cc3)c(-c3ccncc3)[nH]2)cc1`, 90%; that for `Cc1cc2ncc(-c3ccccc3)nc2cc1C`, 100%.

With `COc1cc2ncnc(Nc3ccc(NC(=O)c4ccccc4)cc3)c2cc1OC`, the residual activity worked out at 92%.

As for `Nc1cccc(-c2cc3c(Oc4cccc(O)c4)ncnc3[nH]2)c1`, the residual activity worked out at 83%. Same read-out and setting: the result for `COc1ccc(C(=O)Nc2sc3c(c2C(N)=O)CCCC3)cc1OC` reads 104%. The same measure, in the same setting: the result for `COc1cc2ncnc(Nc3ccc(O)c(Br)c3)c2cc1OC` reads 111%; that for `N#Cc1cnc2cnc(NCc3cccnc3)cc2c1Nc1ccc(F)c(Cl)c1`, 85%; that for `CO[C@H]1[C@@H](OC)C[C@H](C)[C@@H](OC)C2=CC(=O)C=C(NC(=O)/C(C)=C/C=C/[C@H](OC)[C@@H](OC(N)=O)/C(C)=C/[C@@H]1C)C2=O`, 103%. On the same count and under the same terms, the result for `Cc1ccc(S(=O)(=O)/C=C/C#N)cc1` reads 101%. In the case of `CC(=O)O/N=C1\C(=C2\C(=O)Nc3cc(Br)ccc32)Nc2ccccc21`, the residual activity was 94%. Regarding `Nc1ccc2ncnc(NCCc3ccc(Oc4ccccc4)cc3)c2c1`, the residual activity turned out to be 96%.

For a further assay the target is unchanged. The conditions noted are these: at 1 µM.
On to `Cc1ccc(NC2=CC(=O)c3sc(C)nc3C2=O)cc1`, for which the residual activity was 100%.

Take `O=C1Nc2ccccc2/C1=C1/Nc2ccccc2/C1=N\OCCC(O)CO` (stereo not drawn): the residual activity amounted to 112%. Still for that read-out and setting: the result for `CC(C)n1cnc2/c(=N/c3cccc(Cl)c3)nc(NCCO)[nH]c21` reads 82%. On to `N#C/C(=C(\N)Sc1ccc(N)cc1)c1ccccc1C(F)(F)F`, for which the residual activity turned out to be 118%. The same measure, in the same setting: the result for `CC#CC(=O)Nc1cc2c(Nc3ccc(F)c(Cl)c3)ncnc2cn1` reads 113%. `CO[C@H]1C[C@@H]2CC[C@@H](C)[C@@](O)(O2)C(=O)C(=O)N2CCCC[C@H]2C(=O)O[C@H]([C@H](C)C[C@@H]2CC[C@@H](O)[C@H](OC)C2)CC(=O)[C@H](C)/C=C(\C)[C@@H](O)[C@@H](OC)C(=O)[C@H](C)C[C@H](C)/C=C/C=C/C=C/1C`: the residual activity was -17%. Still for that read-out and setting: with `c1ccc2c(-c3ccncc3)c[nH]c2c1` the figure was 75%; with `Cc1cc(Nc2nc(-c3ccccc3)nc3ccccc23)n[nH]1`, 128%; with `O=C1Nc2ccc(Br)cc2/C1=C\c1cc2c([nH]1)CCCC2`, 110%. For `Cc1nc(-c2ccccc2)c(-c2ccncc2)o1`, the residual activity was found to be 116%. Same read-out and setting: the result for `O=C1NC(=O)c2c1c1c3ccccc3[nH]c1c1[nH]c3cc(Br)ccc3c21` reads 76%; that for `Nc1n[nH]c2nnc(-c3c(-c4ccccc4)nn4ccccc34)cc12`, 129%. On the same count and under the same terms, with `Cc1nc2cc3nc(-c4cccs4)cnc3cc2n1C` the figure was 80%; with `COc1cccc(-c2cc(=O)c3ccccc3o2)c1N`, 86%; with `Oc1ccc(-c2nc(-c3ccc(F)cc3)c(-c3ccncc3)[nH]2)cc1`, 123%.

Consider `Cc1cc2ncc(-c3ccccc3)nc2cc1C`, for which the residual activity amounted to 70%. On the same count and under the same terms, the result for `COc1cc2ncnc(Nc3ccc(NC(=O)c4ccccc4)cc3)c2cc1OC` reads 97%; that for `Nc1cccc(-c2cc3c(Oc4cccc(O)c4)ncnc3[nH]2)c1`, 122%. Still for that read-out and setting: with `CN(C)CCCn1cc(C2=C(c3c[nH]c4ccccc34)C(=O)NC2=O)c2ccccc21` the figure was 83%; with `c1ccc(-c2n[nH]cc2-c2ccnc3ccccc23)nc1`, 85%; with `COc1ccc(C(=O)Nc2sc3c(c2C(N)=O)CCCC3)cc1OC`, 95%. Still for that read-out and setting: with `COc1cc2ncnc(Nc3ccc(O)c(Br)c3)c2cc1OC` the figure was 96%. For `CO[C@H]1[C@@H](OC)C[C@H](C)[C@@H](OC)C2=CC(=O)C=C(NC(=O)/C(C)=C/C=C/[C@H](OC)[C@@H](OC(N)=O)/C(C)=C/[C@@H]1C)C2=O`, the residual activity amounted to 77%. Still for that read-out and setting: with `CC(=O)c1ccc(N2CCOCC2)cc1O` the figure was 104%; with `Cc1ccc(S(=O)(=O)/C=C/C#N)cc1`, 86%.

As to `CC(=O)O/N=C1\C(=C2\C(=O)Nc3cc(Br)ccc32)Nc2ccccc21`, the residual activity stood at 105%. Same read-out and setting: the result for `Nc1ccc2ncnc(NCCc3ccc(Oc4ccccc4)cc3)c2c1` reads 112%.

(Values after ChEMBL document CHEMBL2218924, “A broad activity screen in support of a chemogenomic map for kinase signalling research and drug discovery” (Biochem J, 2013).)
